BH1578 lux ind – quorum light induction in luxS cqsA deficient V. cholerae. activation, % at 18.7 µM. 350,000 tested, 0.16% active. V. cholerae BH1578 lux reporter, luminescence, 6 h; in the data active = activation mostly above about 9.7%, no sharp cut-off
FBA Mtb inh – inhibits M. tuberculosis FBA enzyme; P9WQA3; purified M. tuberculosis FBA, fluorescence read-out; inhibition, % at 1 µM; 360,000 tested, 2.3% active; in the data active = inhibition above about 27%;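 note: 0% = vehicle and 100% = reference inhibitor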
3CLpro inhibitor – SARS-CoV 3CLpro protease inhibition; P0C6X7; recombinant SARS-CoV 3CLpro, quenched FRET peptide cleavage; inhibition, % at 6 µM; 290,000 tested, 0.14% active; AID 1706; in the data active = inhibition above about 12%
GDH-TPI counter – counter-screen for M. tuberculosis FBA inhibitors: GDH-TPI coupled enzymes; AID 588335; 360,000 tested, 1.2% active; GDH-TPI coupled enzyme counterscreen, NADH absorbance; inhibition, % at 4.8 µM; in the data active = inhibition above about 30%;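 note: 0% = DMSO wells and 100% = wells lacking the enzyme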
PrPC TRFRET – inhibitors of human cell surface prion protein PrPC; 370,000 tested, 0.43% active; P04156; TR-FRET read-out; inhibition, % at 13.8 µM; AID 720596; in the data active = inhibition above about 24%; note: 0% = median of the test wells and 100% = reference compound wells
PrPC confirm – confirmation of inhibitors of cell surface human prion protein. AID 743200. shares compounds with PrPC TRFRET. inhibition, % at 13.8 µM. cell surface PrPC level, TR-FRET. 1,500 tested, 65% active; in the data active = inhibition above about 25%
LD9 tox – counter-screen for PrPc inhibitors: cytotoxicity in LD9 cells; shares compounds with PrPC TRFRET; luminescence viability; inhibition, % at 13.8 µM; 1,500 tested, 29% active; AID 743201; in the data active = inhibition above about 9.5%
The depositor's hits bear a star; i = inactive; x = not tested or not shown; + = active, no number. Hits are enriched below; roughly 3.9% of the tested compounds scored in any of these assays.

SMILES | BH1578 lux ind | FBA Mtb inh | 3CLpro inhibitor | GDH-TPI counter | PrPC TRFRET | PrPC confirm | LD9 tox
Cc1csc(NC(=O)CSc2nc(C(C)C)nc3ccccc23)n1 | -0.3 | 1.5 | -3.1 | 1.5 | 83.9* | 105.1* | -4.7
COc1ccc(OC)c(/C=N/NC(=O)c2cc3c(OC)cc(OC)cc3[nH]2)c1 | -0.5 | 10.9 | -2.2 | 22.5 | 2.4 | x | x
CCc1ccc(NC(=O)NCC2CCN(c3ccc(OC)cc3)C2)cc1 (centres undefined) | 4.8 | 0.7 | -1.2 | 8.6 | 8.1 | x | x
Cc1cc(C)c2nc(SC3CCOC3=O)cc(C)c2c1 (centres undefined) | -0.4 | -1.7 | -5.2 | -0.6 | 77.5* | 86.5* | -7.4
S=c1[nH]c2ccccc2n2c(=S)[nH]nc12 | -1.3 | -2.9 | -1.5 | 20.7 | 29.7* | 58.6* | 0.4
CCOC(=O)C(CC)Sc1nnc2c3cc(C)ccc3n(C)c2n1 (centres undefined) | -0.2 | -1.2 | 3.6 | 18.3 | 30.1* | 34.5* | -4.9
CCOc1ccc(-n2c(SC/C=C/c3ccccc3)nnc2-c2cccs2)cc1 | x | x | x | x | 5.5 | x | x
Cc1cc(C)c2sc(NNC(=O)c3ccc(S(=O)(=O)N4CCc5ccccc5C4)cc3)nc2c1 | -0.1 | 1.8 | 8.2 | 19.2 | 29.0* | 30.0* | 12.0*
CC(=O)c1sccc1NC(=O)c1ccccc1C(=O)O | -0.5 | 0.9 | -2.4 | 9.2 | 47.0* | 109.0* | -5.6
CN(C)S(=O)(=O)Oc1cccc(C(=O)Nc2ccc(Cl)cc2)c1 | i | -9.8 | -0.7 | -3.1 | 26.9* | 28.9* | 12.2*
CCOC(=O)c1cnc(-n2nc(C)cc2C)nc1NC1CCCC1 | -1.3 | 4.6 | 7.7 | -3.5 | 4.1 | x | x
COc1cc2[nH]c(=S)n(NC(=O)c3ccccc3)c(=O)c2cc1OC | + | 2.2 | -2.5 | 14.3 | 36.4* | 50.0* | -4.5
CC(=O)NC(c1ccc2ccccc2c1)c1ccc2cccnc2c1O (centres undefined) | i | 1.6 | -2.8 | 2.5 | 38.5* | 24.9* | 30.6*
C/C(=N\Nc1nc2ccccc2[nH]1)c1ccccn1 | -0.2 | -4.1 | -0.1 | 9.2 | 26.4* | 48.5* | 69.1*
N#CCc1c(C#N)c(N)nc(N2CCN(S(=O)(=O)c3ccccc3F)CC2)c1C#N | i | 1.5 | 0.1 | 13.0 | 31.1* | 10.9 | 16.4*
COc1ccc(C=O)cc1OS(=O)(=O)c1ccc(NC(C)=O)cc1 | -0.2 | -0.8 | -0.7 | 1.3 | 7.2 | x | x
O=C(c1cccc(Br)c1)N1CCC(Oc2cccnc2)CC1 | x | x | x | x | 6.6 | x | x
Cc1csc(SCC(=O)Nc2ccc(C)c(F)c2)n1 | i | 2.6 | x | -4.6 | 1.0 | x | x
O=C(Nc1ccc(Br)cn1)c1ccc(Br)s1 | i | -0.1 | 8.0 | -7.9 | 28.3* | 43.9* | -3.4
C=CCOc1ccc(C(=O)c2ccccc2)c(OCC(=O)NC2(C#N)CCCC2)c1 | -0.1 | -1.8 | 5.2 | 6.7 | 10.1 | x | x
O=c1ncn(-c2cccc([N+](=O)[O-])c2)c2ccccc12 | 10.8 | 1.4 | x | 8.8 | -12.8 | x | x
O=c1c2cn[nH]c2[nH]c(=S)n1-c1cccc2ccccc12 | i | 0.9 | -3.5 | -3.0 | 40.0* | 45.9* | -6.1
CCCCc1ccc(Nc2nc(CCC)cc(=O)[nH]2)cc1 | i | -1.1 | 2.2 | -0.8 | -3.0 | x | x
O=C(Nc1ccc(N2C(=O)[C@@H]3[C@H](C2=O)[C@@H]2C=C[C@H]3C2)c(Cl)c1)c1ccccn1 | x | x | x | x | 6.6 | x | x
O=C1C(=C(c2ccccc2)N2CCOCC2)Cc2ccccc21 | i | -5.0 | x | 22.7 | 33.0* | 4.0 | 98.3*
SMILES | BH1578 lux ind | FBA Mtb inh | 3CLpro inhibitor | GDH-TPI counter | PrPC TRFRET | PrPC confirm | LD9 tox
COc1ccc(C(C)=O)cc1CSc1nnc(-c2ccc(Cl)cc2)n1-c1ccccc1 | -3.4 | -7.0 | -5.6 | 8.9 | 56.1* | 24.1 | -3.4
C#CCOCCOCCOCCNc1nc(N2CCN(C(=O)[C@H](CCCCN)n3cc(C(N)CO)nn3)CC2)nc(N2CCN(C(=O)[C@H](CCC(=O)O)n3cc(C(N)[C@H](C)CC)nn3)CC2)n1 (some centres undefined) | x | x | -2.6 | x | x | x | x
COc1cc2c(cc1OC)C(=O)C(Br)CC2 (centres undefined) | i | -12.4 | x | -40.7 | x | x | x
COc1ccc(/C=N/n2c(C)nc3ccccc3c2=O)cc1OC | 0.6 | 0.1 | -3.9 | 7.2 | -3.1 | x | x
COc1ccc(C(=O)Nc2ccccc2C(=O)N2CCCCC2C)cc1 (centres undefined) | -0.3 | 0.4 | -1.1 | 7.8 | -2.4 | x | x
Cc1ccc(NC(=O)c2ccccc2NS(=O)(=O)c2ccc(Cl)s2)cc1S(=O)(=O)N1CCOCC1 | -0.3 | -3.7 | 7.3 | 7.9 | 15.2 | x | x
CCc1cc2ccccc2nc1SCC(=O)Nc1cc(C)on1 | 6.1 | -0.4 | 5.6 | 11.0 | 29.9* | 68.8* | -1.6
O=C1C(=C(I)I)c2ccccc2-c2ccccc21 | -0.8 | 6.1 | x | 8.7 | 3.6 | x | x
CCOC(=O)c1c(NC(=O)CSc2nnc(-c3ccccc3)o2)sc(C(C)=O)c1C | i | -0.2 | -2.7 | 22.4 | 11.6 | x | x
COc1ccc(CCNc2nc(=O)[nH]nc2C)cc1OC | -0.3 | -0.2 | 1.0 | 1.7 | 8.0 | x | x
CC1(C)CSC(=NCc2ccccc2)N1C(=O)c1cccc([N+](=O)[O-])c1 | -0.4 | -4.4 | 4.6 | -2.1 | 0.9 | x | x
CC(=O)OC[C@]12CC[C@H]3[C@@](C)(CC[C@H]4C(C)(C)CCC[C@]34C)[C@@H]1CC(C1=CC(=O)OC1O)O2 (some centres undefined) | -0.3 | -1.0 | x | 1.4 | 54.3* | 82.7* | 98.5*
CCc1cc(C(=O)N2CCN(c3ccccn3)CC2)sc1C | 0.3 | -0.7 | 0.2 | 4.9 | 11.9 | x | x
Cc1cccc(C(=O)NC2CCN(CC(=O)NCc3ccccc3F)CC2)c1 | -0.3 | 1.8 | 0.1 | 0.8 | -0.8 | x | x
CC[C@H](C)[C@@H]1NC(=O)CNC(=O)c2csc(n2)[C@H](C(C)(C)O)OC(=O)C(C)(C)[C@H](CCCC(C)(Cl)Cl)OC(=O)c2csc1n2 | x | 7.0 | x | x | 34.2* | 25.6* | 8.8
Oc1cc(O)c2c(c1)O[C@H](c1ccc(O)c(O)c1)[C@@H](O)C2 | 0.7 | 5.9 | x | 1.4 | -2.4 | x | x
CCN(CC)C(=O)CC[C@H]1CC[C@]2(CCCN(C(=O)c3cccnc3)C2)O1 | x | x | x | x | 1.9 | x | x
CC(=O)c1ccc(Nc2nc(C(N)C3CCCCC3)cs2)cc1 (centres undefined) | -4.5 | 2.5 | x | 33.6* | 29.4* | 39.1* | 3.6
c1ccc(Cc2nnc(Sc3ccccc3)c3ccccc23)cc1 | -1.0 | -2.2 | -0.7 | -6.7 | 52.5* | 71.2* | -14.0
O=S1(=O)c2ccc(N3CCSCC3)cc2Oc2ccccc2CN1Cc1cn(Cc2ccc(Cl)cc2)nn1 | x | x | x | x | 5.3 | x | x

Assay outcomes: PubChem, several laboratories
